According to PubChem BioAssay (Tox21):
Results filed as inconclusive are left out. Where a call stands in place of a potency, no number is given. The source holds several records for some structures; these can differ, active in one and inactive in another. Calls of active or inactive are those of the source. Unless noted, calls follow the shape of the dose curve; as a rule, active = well fitted cell-killing curve with a large enough effect in the repeat runs; inconclusive = weak or mixed curves, or effect the other way; inactive = no such curve, though single readings can be large or run the other way.

Target: Vitamin D3 receptor (Homo sapiens) (UniProt P11473)
Sequence (P11473 whole entry, looked up): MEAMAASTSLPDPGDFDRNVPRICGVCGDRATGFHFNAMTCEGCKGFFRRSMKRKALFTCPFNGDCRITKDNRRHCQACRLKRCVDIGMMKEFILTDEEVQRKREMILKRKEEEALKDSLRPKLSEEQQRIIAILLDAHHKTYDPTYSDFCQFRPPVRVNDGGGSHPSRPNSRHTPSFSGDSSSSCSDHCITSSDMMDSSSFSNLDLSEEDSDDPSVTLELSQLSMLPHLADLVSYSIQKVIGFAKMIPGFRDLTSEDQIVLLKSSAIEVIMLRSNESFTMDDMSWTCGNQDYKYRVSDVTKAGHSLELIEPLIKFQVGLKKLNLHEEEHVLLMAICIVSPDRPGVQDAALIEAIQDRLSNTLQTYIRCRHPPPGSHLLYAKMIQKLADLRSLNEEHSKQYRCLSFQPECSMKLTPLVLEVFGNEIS
Assay: qHTS assay to identify small molecule agonists of the vitamin D receptor (VDR) signaling pathway (AID 743222; calls by dose curve)
Details: HEK293T VDR-UAS-bla, beta-lactamase FRET ratio, 16 h; series mostly up to 63.5 µM
Outline: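 Using LiveBLAzer B/G FRET detection, agonism was scored in VDR-bla cells exposed overnight (16 h, 37C) to DMSO-dissolved compounds; substrate incubation was 2 h at room temperature.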

Structure (SMILES)	outcome
COCCOCCOCCO	inactive
Cc1ccc(C(C)(C)C)cc1	inactive
CCCCCCCCCCCCO	inactive
c1ccc2cc3ccccc3cc2c1	inactive
CCO[Si](CCCNC(N)=O)(OCC)OCC	inactive
Cc1ccc(N)c([N+](=O)[O-])c1	inactive
CC(C)(Oc1ccc(Cl)cc1)C(=O)O	inactive
CC/C=C\C/C=C\C/C=C\CCCCCCCC(=O)O	inactive
CNC[C@H](O)c1ccc(O)c(O)c1	inactive
C1COCCN1	inactive
Brc1nc2ccccc2s1	inactive
Cc1ccc(C)c(O)c1	inactive
COC(=O)c1ccc(C)cc1	inactive
NCCOCCO	inactive
C[C@]12C=CC(=O)C=C1CC[C@H]1[C@@H]3C[C@@H](O)[C@](O)(C(=O)CO)[C@@]3(C)C[C@H](O)[C@@]12F	inactive
O=S1(=O)CCCO1	inactive
CC(=O)Nc1ccc2c(c1)Cc1cc(NC(C)=O)ccc1-2	inactive
CCCCCCC(C)O (stereo not given)	inactive
CC1(C)C(C=C(Cl)Cl)C1C(=O)OCc1cccc(Oc2ccccc2)c1 (stereo not given)	inactive
Nc1ccc(O)c(N)c1	inactive
OC[C@@H](O)[C@@H](O[C@@H]1O[C@H](CO)[C@H](O)[C@H](O)[C@H]1O)[C@H](O)[C@@H](O)CO	inactive
C=C[C@@]1(C)CC(=O)[C@]2(O)[C@@]3(C)[C@@H](O)CCC(C)(C)[C@@H]3[C@H](O)[C@H](OC(C)=O)[C@@]2(C)O1	inactive
Cc1ccc([N+](=O)[O-])c(C)c1	inactive
Clc1ccc(Sc2cc(Cl)c(Cl)cc2Cl)cc1	inactive
Nc1cc(Cl)c(N)c(Cl)c1	inactive
COC(=O)C(C)Oc1ccc(Oc2ncc(C(F)(F)F)cc2Cl)cc1 (stereo not given)	inactive
C=CC(=O)OCCCC	inactive
CCC(=O)O[C@H]1[C@H](O[C@@H]2[C@@H](C)[C@H](O[C@H]3C[C@@](C)(OC)[C@@H](O)[C@H](C)O3)[C@@H](C)C(=O)O[C@H](CC)[C@@](C)(O)[C@H](O)[C@@H](C)C(=O)[C@H](C)C[C@@]2(C)O)O[C@H](C)C[C@@H]1N(C)C	inactive

Target: Vitamin D3 receptor (Homo sapiens) (UniProt P11473)
Assay: qHTS assay to identify small molecule antagonists of the vitamin D receptor (VDR) signaling pathway (AID 743223; active = well fitted inhibition curve with a large enough effect in the signal ratio in the repeat runs, not every such curve was filed as active; the % refers to the signal ratio)
Details: VDR-UAS-bla HEK293T, beta-lactamase FRET ratio, 16 h; series mostly up to 61 µM
Outline: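 Cells carrying a VDR-driven beta-lactamase reporter (VDR-bla) were co-treated with compound and 3 nM final 1alpha,25-dihydroxyvitamin D3 for 16 h at 37C; reporter activity was measured as FRET substrate fluorescence after 2 h at room temperature.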

Structure (SMILES)	outcome
COCCOCCOCCO	inactive
Cc1ccc(C(C)(C)C)cc1	inactive
CCCCCCCCCCCCO	inactive
c1ccc2cc3ccccc3cc2c1	inactive
CCO[Si](CCCNC(N)=O)(OCC)OCC	inactive
Cc1ccc(N)c([N+](=O)[O-])c1	inactive
CC(C)(Oc1ccc(Cl)cc1)C(=O)O	inactive
CC/C=C\C/C=C\C/C=C\CCCCCCCC(=O)O	inactive
CNC[C@H](O)c1ccc(O)c(O)c1	inactive
C1COCCN1	inactive
Cc1ccc(C)c(O)c1	inactive
COC(=O)c1ccc(C)cc1	inactive
NCCOCCO	inactive
C[C@]12C=CC(=O)C=C1CC[C@H]1[C@@H]3C[C@@H](O)[C@](O)(C(=O)CO)[C@@]3(C)C[C@H](O)[C@@]12F	inactive
O=S1(=O)CCCO1	inactive
CC(=O)Nc1ccc2c(c1)Cc1cc(NC(C)=O)ccc1-2	inactive
CCCCCCC(C)O (stereo not given)	inactive
CC1(C)C(C=C(Cl)Cl)C1C(=O)OCc1cccc(Oc2ccccc2)c1 (stereo not given)	inactive
Nc1ccc(O)c(N)c1	inactive
OC[C@@H](O)[C@@H](O[C@@H]1O[C@H](CO)[C@H](O)[C@H](O)[C@H]1O)[C@H](O)[C@@H](O)CO	inactive
Cc1ccc([N+](=O)[O-])c(C)c1	inactive
Clc1ccc(Sc2cc(Cl)c(Cl)cc2Cl)cc1	inactive
COC(=O)C(C)Oc1ccc(Oc2ncc(C(F)(F)F)cc2Cl)cc1 (stereo not given)	inactive
C=CC(=O)OCCCC	inactive

Tested on: not listed separately
Assay: qHTS assay to identify small molecule agonists of the vitamin D receptor (VDR) signaling pathway - cell viability counter screen (AID 743224); also: nearly all actives have a fitted effect of over 50% in size; also: potency is read from the fitted curve at half-maximal effect
Details: VDR-bla HEK293T viability, CellTiter-Glo luminescence, 16 h; series mostly up to 62.6 µM
Outline: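 Counter screen for cytotoxicity: VDR-bla cells at 2,000 cells/well, 16 h compound exposure, then CellTiter-Glo luminescence after the beta-lactamase measurement.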

Structure (SMILES)	Potency
COCCOCCOCCO	inactive
c1ccc2c(c1)ccc1ncccc12	inactive
Cc1ccc(C(C)(C)C)cc1	inactive
CCCCCCCCCCCCO	inactive
CCO[Si](CCCNC(N)=O)(OCC)OCC	inactive
Cc1ccc(S(=O)(=O)NCl)cc1	inactive
Cc1ccc(N)c([N+](=O)[O-])c1	inactive
C1COCCN1	inactive
CN(C)/N=N/c1nc[nH]c1C(N)=O	inactive
CCCCCCOCCOCCO	inactive
COC(=O)c1ccc(C)cc1	inactive
COc1cc([C@H]2Oc3cc([C@H]4Oc5cc(O)cc(O)c5C(=O)[C@@H]4O)ccc3O[C@@H]2CO)ccc1O	inactive
NCCOCCO	inactive
C[C@]12C=CC(=O)C=C1CC[C@H]1[C@@H]3C[C@@H](O)[C@](O)(C(=O)CO)[C@@]3(C)C[C@H](O)[C@@]12F	inactive
CC(=O)Nc1ccc2c(c1)Cc1cc(NC(C)=O)ccc1-2	inactive
COc1ccc(C(=O)c2ccccc2O)c(O)c1	inactive
CCCCCCC(C)O (stereo not given)	inactive
CC1(C)C(C=C(Cl)Cl)C1C(=O)OCc1cccc(Oc2ccccc2)c1 (stereo not given)	inactive
Nc1ccc(O)c(N)c1	inactive
c1ccc2ncccc2c1	inactive
NC[C@H](O)c1ccc(O)c(O)c1	inactive
C=C[C@@]1(C)CC(=O)[C@]2(O)[C@@]3(C)[C@@H](O)CCC(C)(C)[C@@H]3[C@H](O)[C@H](OC(C)=O)[C@@]2(C)O1	inactive
Cc1ccc([N+](=O)[O-])c(C)c1	inactive
Clc1ccc(Sc2cc(Cl)c(Cl)cc2Cl)cc1	inactive
Nc1cc(Cl)c(N)c(Cl)c1	inactive
O=C(O)CCCC(=O)O	inactive
COC(=O)C(C)Oc1ccc(Oc2ncc(C(F)(F)F)cc2Cl)cc1 (stereo not given)	inactive
CCC(=O)O[C@H]1[C@H](O[C@@H]2[C@@H](C)[C@H](O[C@H]3C[C@@](C)(OC)[C@@H](O)[C@H](C)O3)[C@@H](C)C(=O)O[C@H](CC)[C@@](C)(O)[C@H](O)[C@@H](C)C(=O)[C@H](C)C[C@@]2(C)O)O[C@H](C)C[C@@H]1N(C)C	36.4 µM (active) and inactive
